Bead autofluor – counter-screen for toxin protease inhibitors: compound fluorescence; compound autofluorescence counterscreen, microsphere flow cytometry; active compounds read high; fluorescence intensity (no concentration beside the values); 3.1% of 360,000 active; in the data active = fluorescence intensity above about 16000; inconclusive = no clear call, values can overlap the other calls
BoNT-F LC inh – BoNT F light chain protease inhibition; Multiplex microsphere protease cleavage assay, flow cytometry; inhibition, % at 10 µM; 0.22% of 360,000 active; AID 588497; in the data active = inhibition above about 35%, passing the limit was not always enough; inconclusive = no clear call, values can overlap the other calls; also: plate controls were buffer without enzyme for full effect and enzyme alone for no effect
3CLpro inhibitor – SARS-CoV 3CLpro protease inhibition; P0C6X7; recombinant SARS-CoV 3CLpro, quenched FRET peptide cleavage; 0.14% of 290,000 active; inhibition, % at 6 µM; AID 1706; in the data active = inhibition above about 12%
BoNT A protease – inhibitors of Botulinum neurotoxin A light chain protease; multiplex microsphere protease substrate cleavage, flow cytometry; inhibition, % at 10 µM; 0.17% of 360,000 active; AID 588499; also: plate controls were buffer without enzyme for full effect and enzyme alone for no effect
Anthrax LF inh2 – inhibitors of Bacillus anthracis lethal factor protease | P15917 | multiplex microsphere protease cleavage assay, LF | inhibition, % at 10 µM | 0.12% of 360,000 active | AID 588501; also: plate controls were buffer without enzyme for full effect and enzyme alone for no effect
Starred values were filed as active, the others as inactive; u = inconclusive; x = no result shown. Sampled rows, rich in hits. Any-hit rate of the full collection: about 3.5%. Rule as the data show it, unless noted: active = inhibition above about 30%; inconclusive = no clear call, values can overlap the other calls; inactive = below that.

SMILES	Bead autofluor	BoNT-F LC inh	3CLpro inhibitor	BoNT A protease	Anthrax LF inh2
COC(=O)c1cn(C(=O)c2ccccc2F)nc1N	21604*	6	-6	4	1
O=C(NCCCN1CCOCC1)c1c(F)cccc1F	21499*	-4	2	u	-1
O=c1c2ccccc2nc2c3ccccc3c(NCCN3CCOCC3)nn12	x	x	-2	x	x
COc1ccccc1CCNS(=O)(=O)c1ccc(C(=O)O)n1C	6341	-12	-1	0	-5
CCCCOC(=O)C1=C(C)Nc2ncnn2C1c1cc(OC)c(OC)cc1OC (centres undefined)	23316*	-1	-4	0	-1
Cc1cc(=O)[nH]c(N2CCN(Cc3ccccc3)CC2)n1	10349	-8	-4	-1	-1
CCn1c2ccccc2c2nc3cc(S(=O)(=O)N4CCOCC4)ccc3nc21	7049	27	-4	40*	33*
O=C(CCc1ccccc1)Nc1ccc(NS(=O)(=O)c2ccccc2)cc1	3940	16	-2	0	-11
CC(=NNC(=S)N1CC2CCC(CC2)C1)c1cnccn1	3454	59*	x	40*	54*
COc1cccc(Nc2cc(C)nc3ccccc23)c1	20171*	0	-5	u	1
Cn1c(Cl)nc2c1c(=O)n(Cc1cccc(Br)c1)c(=O)n2C	20509*	-1	-5	0	0
CC1(C)NC(=O)N(CCOCCOc2ccccc2)C1=O	4105	8	1	0	2
COc1ccccc1NC(=O)CSc1nnc(-c2ccccn2)n1Cc1ccco1	5786	-2	4	0	-5
CC(=O)Nc1cccc(N2C(=O)CCC2=O)c1	2462	-6	1	0	-2
O=C1O[C@@H](c2ccccc2)C[C@@H](O)[C@H](O)CCCCc2ccccc21	6326	1	x	-1	3
Cn1ccc2c(-c3cccc4ccccc34)cc3c(c21)C1CCC3O1 (centres undefined)	4389	6	x	0	5
O=C(CCCN1C(=O)CCC1=O)Nc1ccccc1F	22328*	4	1	4	2
Cc1nc2c(C(=O)N3CCCC3)cnn2c(C)c1Cc1c(F)cccc1Cl	23177*	-4	-7	-1	-5
Cc1ccc(C)c(NC(=O)c2nnn(Cc3ccccc3C)c2N)c1	23851*	-3	-6	-1	-2
O=C(CSc1nnc(C2CC2)n1-c1ccccc1)NCc1ccco1	3501	-5	-5	-1	-2
COc1ccc2nc(C)cc(N3CCOCC3)c2c1	19626*	5	5	2	-6
CCC(=Nc1ccc(OC)cc1OC)c1c(O)n(C2CCCCC2)c(=O)[nH]c1=O	22084*	-1	-1	1	-1
COC(=O)c1cc2c(cc1N)OCCO2	3800	-12	-2	-2	-1
Cc1c(NC(=O)CSc2nccn2C)c(=O)n(-c2ccccc2)n1C	16417*	0	3	u	-1
CC(=O)/C(=C\N(C)C)Sc1ccc(C)cc1	3560	38*	3	-1	u
SMILES	Bead autofluor	BoNT-F LC inh	3CLpro inhibitor	BoNT A protease	Anthrax LF inh2
CCc1c(C)nc(N)nc1N1N=C1SCC(=O)OC	4523	-7	-1	0	-2
O=C(Nc1cnccn1)C1c2ccccc2Oc2ccccc21	19665*	2	-2	2	-1
COc1ccc(C2=NOC(C(=O)N3CCCCCC3)C2)cc1OC (centres undefined)	11367	-7	-2	0	-4
Cc1nnc(NC(=O)CSc2cn(Cc3ccccc3)c3ccccc23)s1	4305	-41	-5	-2	-3
CC(C)n1nc(C(=O)OCC(=O)c2c[nH]c3ccccc23)c2ccccc2c1=O	15302	3	6	5	-7
Cc1cc(C)nc(N2N=C(CSc3ccc(Cl)cc3)CC2=O)n1	3160	-5	4	-1	-6
O=C(Nc1ccc(N2C(=O)C3C4C=CC(C4)C3C2=O)cc1)Nc1cccnc1 (centres undefined)	2695	-2	-3	-1	-4
Cc1sc(NC(=O)c2ccco2)c(CN2CCCCC2)c1C	9701	-5	1	-1	9
Nc1nc(N)nc(-c2ccccc2)n1	3065	6	-2	0	0
Clc1ccccc1OCCn1ccnc1	20725*	3	-2	0	2
